# Assay results: PubChem BioAssay
# Activity calls are given as the source filed them. Unless noted, how the calls were made is not given here.
# Columns and labels:
# [1] = HepG2 liver cancer cell viability effects, profiling panel, resazurin fluorescence, 24 h, PK04 Diversity Set (AID 1172); details: higher = more signal
# [2] = basal S. cerevisiae growth modulation, no modifier, primary screen, OD600, strain BY4716, 24 h, basal condition (AID 1173); details: OD600, 24 h, higher = more signal, called active from +8 up or from −8 down
# [3] = MM1S myeloma cell viability, profiling panel, resazurin fluorescence, basal, 24 h, PK04 Diversity Set (AID 1174); details: higher = more signal, called active from +8 up or from −8 down;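 further: MM1S multiple myeloma cell line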
# [4] = target: Dihydroorotate dehydrogenase (quinone), mitochondrial (Plasmodium falciparum (isolate 3D7)) (UniProt Q08210); test: PfDHODH enzyme inhibitors, primary screen, biochemical, C-terminal His tag, absorbance 600 nm (AID 1175); details: DCIP absorbance 600 nm, higher = more signal, called active from +8 up or from −8 down;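 further: recombinant parasite enzyme with a five histidine tag at its C terminus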
# [5] = P. aeruginosa biofilm formation inhibitors, primary screen, strain PAO1, LB-PBS medium, absorbance 600 nm (AID 1176); details: P. aeruginosa PAO1 growth/biofilm, A600, 12 h; higher = more signal
# [6] = S. cerevisiae RM11-1a growth modifiers, primary screen, strain RM11-1a, OD600, basal, 24 h (AID 1177); details: OD600, 24 h, higher = more signal, called active from +8 up or from −8 down;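 further: cultures grown under basal conditions with no added stressor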
# [7] = E. coli acrAB mutant growth effects, primary screen, E. coli filamentation inducers, strain DRC39, OD650, 24 h (AID 1178); details: higher = more signal, called active from +8 up or from −8 down;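 further: growth measured as culture turbidity by optical density at 650 nm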
# [8] = E. coli acrAB mutant growth effects, primary screen, E. coli filamentation inducers, strain DRC39, OD650, 48 h (AID 1179);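 further: screen aims at cell division blockers that make cells filament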; details: E. coli DRC39 delta-acrAB growth, higher = more signal, called active from +8 up or from −8 down
# [9] = RPMI8226 myeloma cell viability, profiling panel, resazurin fluorescence, basal, 24 h, PK04 Diversity Set (AID 1180); details: higher = more signal;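 further: RPMI8826 multiple myeloma cell line at 5000 cells per well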
# [10] = target: E3 ubiquitin-protein ligase XIAP (Homo sapiens) (UniProt P98170); test: XIAP binders, primary screen, biophysical, small-molecule microarray, fluorescence 635 nm (AID 1181); details: small-molecule microarray binding, higher = more signal;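 further: score merges 667 nm emission and signal to noise over triplicate slides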
# [11] = test system: XIP peptide (Xip251-270) binding; test: small-molecule binders of XIP peptide, primary screen, biochemical, small-molecule microarray, fluorescence 635/667 nm, 0.1 µg/mL protein (AID 1182); details: fluorescent protein binding, 635 nm, higher = more signal, called active from +8 up or from −8 down
# [12] = test system: XIP peptide (Xip251-270); test: small-molecule binders of XIP peptide, primary screen, biochemical, small-molecule microarray, fluorescence 635/667 nm, 0.5 µg/mL protein (AID 1183); details: small-molecule microarray binding, fluorescence 635 nm; higher = more signal
# [13] = Plasmodium falciparum growth inhibition, primary screen, strain 3D7, DAPI fluorescence, 100 nL (AID 1184);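 further: parasites grown inside human red blood cells in medium with human serum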; details: P. falciparum 3D7 growth, 3 d, higher = more signal
# [14] = target: Homeobox protein Hox-A13 (Mus musculus) (UniProt Q62424); test: inhibitors of HoxA13-DNA binding, primary screen, biochemical, fluorescence polarization, labeled oligonucleotide (AID 1185); details: 15 min, higher = more signal, called active from +8 up or from −8 down
# [15] = inhibitors of hydroxyurea-induced Chk1 phosphorylation, primary screen, imaging, HeLa, phospho-Chk1 antibody, percent positive cells (AID 1186); details: hydroxyurea-induced phospho-Chk1 immunofluorescence imaging, higher = more signal
# [16] = inhibitors of hydroxyurea-induced Chk1 phosphorylation, primary screen, imaging, HeLa, phospho-Chk1 nuclear intensity (AID 1187); details: hydroxyurea-induced phospho-Chk1 immunofluorescence imaging, higher = more signal
# Sequence of E3 ubiquitin-protein ligase XIAP (Homo sapiens) (P98170 whole entry, looked up): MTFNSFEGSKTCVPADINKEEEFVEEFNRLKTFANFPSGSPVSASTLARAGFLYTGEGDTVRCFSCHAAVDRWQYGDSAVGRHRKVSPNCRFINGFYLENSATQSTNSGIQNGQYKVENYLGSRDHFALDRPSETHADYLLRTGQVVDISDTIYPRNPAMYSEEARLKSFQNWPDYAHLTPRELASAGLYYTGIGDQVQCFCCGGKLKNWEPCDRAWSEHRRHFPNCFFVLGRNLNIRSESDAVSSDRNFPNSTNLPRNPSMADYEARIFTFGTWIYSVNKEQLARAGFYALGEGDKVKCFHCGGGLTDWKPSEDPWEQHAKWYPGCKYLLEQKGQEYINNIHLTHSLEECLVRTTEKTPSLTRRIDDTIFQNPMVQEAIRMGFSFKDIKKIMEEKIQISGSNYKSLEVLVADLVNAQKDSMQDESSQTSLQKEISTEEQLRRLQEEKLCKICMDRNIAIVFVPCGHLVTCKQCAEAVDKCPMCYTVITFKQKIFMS
# Sequence of Homeobox protein Hox-A13 (Mus musculus) (Q62424 whole entry, looked up): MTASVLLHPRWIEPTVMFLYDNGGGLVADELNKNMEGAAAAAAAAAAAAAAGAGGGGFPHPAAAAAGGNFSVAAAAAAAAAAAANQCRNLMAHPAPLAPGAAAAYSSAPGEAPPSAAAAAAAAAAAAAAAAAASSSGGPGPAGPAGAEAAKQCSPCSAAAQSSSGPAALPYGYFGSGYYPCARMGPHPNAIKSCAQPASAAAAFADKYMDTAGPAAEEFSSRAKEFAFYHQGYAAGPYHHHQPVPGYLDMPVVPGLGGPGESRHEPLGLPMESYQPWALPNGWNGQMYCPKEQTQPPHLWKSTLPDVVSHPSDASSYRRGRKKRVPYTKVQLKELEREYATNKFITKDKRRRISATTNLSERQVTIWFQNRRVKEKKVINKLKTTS
# Sequence of Dihydroorotate dehydrogenase (quinone), mitochondrial (Plasmodium falciparum (isolate 3D7)) (Q08210 whole entry, looked up): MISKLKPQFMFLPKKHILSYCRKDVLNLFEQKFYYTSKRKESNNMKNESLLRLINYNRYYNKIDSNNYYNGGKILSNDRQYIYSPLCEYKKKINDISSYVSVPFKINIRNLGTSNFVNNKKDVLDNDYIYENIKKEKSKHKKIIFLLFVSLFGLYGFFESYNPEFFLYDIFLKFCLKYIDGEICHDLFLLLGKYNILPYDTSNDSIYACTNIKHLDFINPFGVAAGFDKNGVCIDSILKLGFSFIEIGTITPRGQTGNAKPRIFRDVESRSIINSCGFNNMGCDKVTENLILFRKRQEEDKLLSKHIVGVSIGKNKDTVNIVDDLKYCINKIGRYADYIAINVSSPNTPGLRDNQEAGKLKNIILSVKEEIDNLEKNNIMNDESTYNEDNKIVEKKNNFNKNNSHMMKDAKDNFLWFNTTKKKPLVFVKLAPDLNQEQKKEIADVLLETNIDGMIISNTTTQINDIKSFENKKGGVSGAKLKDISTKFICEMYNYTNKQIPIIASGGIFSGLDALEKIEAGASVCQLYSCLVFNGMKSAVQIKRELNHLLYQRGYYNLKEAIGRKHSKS
Structure (SMILES),z-score [1],z-score [2],z-score [3],composite z-score [4],z-score [5],z-score [6],z-score [7],z-score [8],z-score [9],composite z-score [10],composite z-score [11],composite z-score [12],z-score [13],z-score [14],z-score [15],z-score [16]
O=C1OCCC=C[C@H]2OC34C=CCN(Cn5nnc6ccccc65)C(=O)[C@H]3N(CCO)C(=O)[C@@H]4C12 (some centres undefined),1.02,0.202 (inactive),0.542 (inactive),-1.15 (inactive),0.152 (inactive),-0.18 (inactive),-0.0287 (inactive),-0.249 (inactive),0.0841,-0.146,-0.681 (inactive),-0.552,-0.288,-2.78 (inactive),-0.943 (inactive),-1.01 (inactive)
O=C1[C@H]2C=C(I)[C@H](C[C@@H]2OCCCCO)[C@@]12CO2,0.187,-1.19 (inactive),-0.536 (inactive),-0.543 (inactive),0.13 (inactive),-0.192 (inactive),-0.682 (inactive),-0.405 (inactive),-0.304,-0.0448,-0.294 (inactive),-0.425,1.1,-1.94 (inactive),0.239 (inactive),-0.203 (inactive)
COc1ccc(C(=O)Nc2ccc(CN3C(=O)[C@]4(O[C@H](CC(=O)N5CCC[C@H]5CO)[C@@H]([Si](C)(C)c5ccc(OC)cc5)[C@@H]4C)c4ccccc43)cc2)cc1,-1.79,0.082 (inactive),-2.05 (inactive),-2.56 (inactive),0.0245 (inactive),0.557 (inactive),-0.0895 (inactive),-0.381 (inactive),-4.49,-0.361,0.731 (inactive),0.76,0.0279,-2.62 (inactive),0.303 (inactive),0.493 (inactive)
COCCOC(=O)N1C(=O)[C@@]2(c3ccccc31)[C@H](C(N)=O)[C@H]1C(=O)O[C@H](c3ccccc3)[C@H](c3ccccc3)N1[C@@H]2c1ccc(O)cc1,-0.755,-0.494 (inactive),-0.593 (inactive),-0.294 (inactive),0.806 (inactive),0.275 (inactive),0.396 (inactive),0.787 (inactive),-1.01,0.175,-0.114 (inactive),0.726,0.373,-4.73 (inactive),-0.0504 (inactive),-0.194 (inactive)
O=C(NC1CC1)[C@@H]1c2ccccc2C(=O)N(Cc2cc(F)cc(C(F)(F)F)c2)[C@H]1c1ccc(CO)cc1,0.672,-0.626 (inactive),-0.24 (inactive),-0.323 (inactive),0.373 (inactive),-0.953 (inactive),0.678 (inactive),-0.664 (inactive),-0.0559,-0.0527,-0.414 (inactive),0.716,-0.247,-3.5 (inactive),0.135 (inactive),-0.0928 (inactive)
O=C(O)[C@H](Cc1ccccc1)n1cc(-c2ccccc2)nn1,0.562,0.0419 (inactive),0.0284 (inactive),-0.0341 (inactive),0.738 (inactive),-0.14 (inactive),-0.0353 (inactive),-0.202 (inactive),-0.46,0.0812,-0.152 (inactive),0.297,0.0447,-1.17 (inactive),0.425 (inactive),-0.0072 (inactive)
CCOC(=O)C1=CC[C@@H](c2ccc(C(F)(F)F)cc2)N(S(=O)(=O)c2ccc(C)cc2)[C@H]1c1ccccc1,-0.333,0.062 (inactive),-2.34 (inactive),-0.296 (inactive),-0.0601 (inactive),-0.258 (inactive),-0.604 (inactive),-0.126 (inactive),-5.04,-0.278,0.544 (inactive),0.762,-2.02,0.759 (inactive),0.0487 (inactive),-0.516 (inactive)
C=C(C)[C@@H]1CC=C(C(O)C2C=CC3C(=O)NC(=O)C3N2Nc2ccc(Cl)cc2Cl)CC1 (some centres undefined),-3.18,-5.07 (inactive),-2.94 (inactive),0.512 (inactive),0.875 (inactive),1.11 (inactive),-0.761 (inactive),-1.29 (inactive),-2.54,-0.0655,-0.245 (inactive),0.468,-0.52,-5.46 (inactive),0.463 (inactive),0.154 (inactive)
C=CCN1Cc2ccccc2[C@@H]2OC(c3ccc(OCCCO)cc3)=N[C@]2(CCS(=O)(=O)c2ccccc2)C1=O,0.277,1.28 (inactive),-0.751 (inactive),0.651 (inactive),1.4 (inactive),1.38 (inactive),0.61 (inactive),0.713 (inactive),-0.764,-0.123,0.3 (inactive),0.799,-2.3,-2.43 (inactive),-0.386 (inactive),-0.386 (inactive)
O=C1O[C@H](c2ccccc2)[C@H](c2ccccc2)N2[C@H]1[C@@H](C(=O)NC[C@H](O)c1ccccc1)[C@]1(C(=O)Nc3ccccc31)[C@H]2c1ccc(O)cc1,-1,0.0934 (inactive),-1.16 (inactive),0.668 (inactive),0.346 (inactive),1.46 (inactive),0.759 (inactive),0.315 (inactive),-2.77,0.166,1.5 (inactive),0.665,-0.834,-4.25 (inactive),-0.0383 (inactive),0.188 (inactive)
CCCCCCCCCCC(O)C1C=CC2C(=O)NC(=O)C2N1Nc1ccc(Cl)cc1Cl (centres undefined),-2.55,-1.08 (inactive),-1.76 (inactive),0.762 (inactive),0.201 (inactive),1.69 (inactive),-0.801 (inactive),-1.27 (inactive),-1.51,-0.102,3.34 (inactive),-0.333,-0.642,-0.739 (inactive),0.387 (inactive),0.006 (inactive)
C=CC[C@]1(C(N)=O)COC(c2ccc(OCCCO)cc2)=N1,1.4,0.412 (inactive),-0.801 (inactive),0.94 (inactive),-0.814 (inactive),0.75 (inactive),1.12 (inactive),1.83 (inactive),0.679,-0.095,-0.539 (inactive),-0.0487,0.668,-0.063 (inactive),-0.551 (inactive),-0.351 (inactive)
C=CC[C@]12N=C(c3ccc(OCCCO)cc3)O[C@H]1c1ccccc1N(CCS(=O)(=O)c1ccccc1)C2=O,1.49,-0.298 (inactive),-1.58 (inactive),0.0191 (inactive),-0.0988 (inactive),1.05 (inactive),0.611 (inactive),-0.0546 (inactive),-0.585,-0.271,3.59 (inactive),0.708,-1.57,-2.59 (inactive),-0.382 (inactive),-0.315 (inactive)
C=C(/C(=C/C[C@H](OC(=O)c1ccncc1)c1ccc(OCCO)cc1)c1cc(C(=O)OC)ccc1OC)C(C)C,0.438,-1.44 (inactive),-0.0968 (inactive),-1.88 (inactive),-0.681 (inactive),-0.517 (inactive),-0.427 (inactive),-0.579 (inactive),-0.0979,-0.0095,0.249 (inactive),0.505,-2.87,-3.23 (inactive),-0.962 (inactive),-0.621 (inactive)
CCCCC(=C=CC[C@@H](O)c1cccc(OCCO)c1)C[C@@H](O)c1ccccn1,0.599,-1.56 (inactive),0.0382 (inactive),-1.42 (inactive),0.968 (inactive),0.129 (inactive),0.584 (inactive),0.493 (inactive),0.695,-0.102,1.26 (inactive),0.75,-0.12,-5.42 (inactive),-0.0346 (inactive),0.159 (inactive)
C#CCN1[C@H](/C=C/C2CC2)[C@H](Cc2ccccc2)OC(=O)[C@@H]1Cc1ccccc1,0.512,0.169 (inactive),0.214 (inactive),-0.627 (inactive),-0.283 (inactive),0.0319 (inactive),-0.463 (inactive),-0.144 (inactive),0.454,0.0853,1.42 (inactive),0.513,-0.568,-0.837 (inactive),-0.315 (inactive),-0.418 (inactive)
[N-]=[N+]=Nc1ccccc1C[C@@]1(C(=O)N2CCCCC2)N=C(c2ccc(OCCCO)cc2)O[C@@H]1c1ccccc1N=[N+]=[N-],-0.45,-0.893 (inactive),-2.09 (inactive),-0.0853 (inactive),0.578 (inactive),1.48 (inactive),0.472 (inactive),0.208 (inactive),-3.1,-0.0102,0.973 (inactive),0.0553,-2.42,-4.67 (inactive),-0.425 (inactive),-0.286 (inactive)
C#CCNCc1ccccc1,-0.0158,-1.11 (inactive),0.642 (inactive),-0.631 (inactive),-0.677 (inactive),-0.389 (inactive),-0.758 (inactive),-0.624 (inactive),0.353,-0.0848,-0.609 (inactive),0.118,-0.158,-0.0595 (inactive),0.213 (inactive),-0.392 (inactive)
CN(C)CCCCNC(=O)[C@@H]1C[C@@H]2C(=O)N[C@@H](CCCCN)C(=O)N2[C@@H]1c1ccc(O)cc1,0.637,1.43 (inactive),0.832 (inactive),0.0724 (inactive),0.833 (inactive),2.32 (inactive),0.499 (inactive),1.1 (inactive),0.918,-0.131,1.09 (inactive),0.881,-1.8,1.46 (inactive),0.128 (inactive),-0.115 (inactive)
